From PubChem BioAssay (NCI)
Compounds without any hit were thinned out: in the full panel of roughly 83,000, 20% have a hit.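 Note: values are percent growth. 100 is the growth of untreated cells, values between 100 and 0 indicate rising inhibition; between -100 and 0 indicates cell death.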 Values without a mark were called inactive. The source made the active and inactive calls.

The molecules below were run on ACHN renal (assay: NCI-60 one-dose screen, 48 h (100 = growth as untreated, 0 = no growth, -100 = all killed)). Conditions: 10 µM unless noted.
Description: Growth inhibition of the ACHN human tumor cell line is measured as a screen for anti-cancer activity. Cells are grown in 96 well plates and exposed to the test compound for 48 hours. Compounds are tested at a single concentration, which is 10^-5 M for most compounds. The reported endpoint is percent growth (GI% or GIPRCNT), where numbers from 0 - 100% represent growth inhibition, and numbers from -100% - 0 represent cell death. For example, a value of 40 represents 60% growth inhibition. A value of 0 means no net growth occurred over the course of the experiment. A value of -40 indicates 40% of cells at the beginning of the experiment died by the end of the experiment. A value of -100 means all cells are dead at the end of the experiment.
NCI-60 Human Tumor Cell Lines Screen was performed using the standard one-dose NCI protocol, which is described in more detail at https://dtp.cancer.gov/discovery_development/nci-60/default.htm.
Compounds with GIPRCNT values below 10 were considered active. Activity score was based on GIPRCNT using the following formula: […]
Score is 0 for GIPRCNT values of 100 or above, 50 for GIPRCNT values of 0, and 100 for GIPRCNT values of -100.
Molecule `O=C(Nc1cccc(Cl)c1)Nc1cccc(Cl)c1` has a growth of 59.2%. Work on `COC(=O)C1=CCC(n2cnc3c(N)ncnc32)O1` (stereo not given) yielded a growth of 110%. In the case of `O=C(COc1ccc(/C=C2\Cc3ccccc3C2=O)cc1)c1ccc(Cl)cc1`, the growth is reported as 107%. For `c1ccc(N2c3nc4ccccc4cc3Sc3cc4ccccc4nc32)nc1`, the growth was 92%. In the case of `CCN(CC)c1ccc(/C=C/C(=O)c2cccc(NS(C)(=O)=O)c2)cc1`, the growth is reported as 37.7%. With `CC(C)C[C@H](NC(=O)/C=C/Cn1ccc2ccccc2c1=O)B(O)O` the growth was 31.7%. For `O=C(Nc1nn2c(-c3cc(C(F)(F)F)cc(C(F)(F)F)c3)nnc2s1)C1CCCC1`, the growth was 8.22% (active). `COc1cc(C2CC(C3C(=O)N(C)C(=O)N(C)C3=O)=NN2C=O)cc(OC)c1OC` (stereo not given) showed a growth of 105%. `COC(=O)[C@H](Cc1cn(C)cn1)NC(=O)[C@H](C)NC(=O)Nc1cc(C(F)(F)F)cc(C(F)(F)F)c1` was tested, and the growth was -90% [100 µM] (active). Work on `CC(NC(N)=S)c1ccccc1` (stereo not given) yielded a growth of 108%. With `COc1ccc(NC(=O)[C@@H]2C[C@H]2c2ccccc2)c(C(N)=O)c1` the growth was 102%. Work on `c1ccc(Nc2ccc(Nc3nc(-c4ccccc4)nc4ccccc34)cc2)cc1` yielded a growth of 81.3%. For `COc1cc(/C=C/C(=O)C(C(=O)/C=C/c2ccc(OC(=O)CCNc3nnc(C)s3)c(OC)c2)C(=O)CCNc2nnc(C)s2)ccc1OC(=O)CCNc1nnc(C)s1`, the growth was -21.4% (active). With `CCOc1nc(-c2ccco2)n2nc(-c3ccco3)cc2n1` the growth was 95.5%. With `O=C(Nc1ccccc1S)c1ccccc1` the growth was 104%. With `COc1ccc(CNC(=O)c2c(C)n([O-])c3ccc(OC)cc3[n+]2=O)cc1` the growth was 111%. In the case of `COc1ccc(/C=C2/SC(=Nc3c(C)nn(-c4ccccc4)c3N)NC2=O)cc1`, the growth is reported as 46.8%. For `CCOC(=O)C1=CCC(n2cc(C)c(=O)[nH]c2=O)O1` (stereo not given), the growth was 103%. Work on `Nc1nc2c(nnn2Cc2ccc(Cl)c(Cl)c2)c(=O)[nH]1` yielded a growth of 92.4%. For `CC[C@@H](C)/C=C(C)/C=C/C(=O)c1c(O)c(-c2ccc(O)cc2)cn(OC2CC(=O)CCC(C)OC(=O)CC2O)c1=O` (stereo not given in full), the growth was 0.984% (active). For `COc1ccc(Cl)cc1Nc1nc(C(F)(F)F)ccc1C(=O)N/N=C/c1c(Cl)cccc1Cl`, the growth was 39.2%. `OCc1n(Cc2ccc3ccccc3c2)cc[n+]1Cc1ccc2ccccc2c1` gave a growth of 109%. In the case of `CSc1nc(N)c2c(n1)N(C)C=NS2(=O)=O`, the growth is reported as 99%. In the case of `CC(C)N(Cc1ccccc1)c1c(Cl)ssc1=O`, the growth is reported as 102%. Molecule `O=c1sc2ncnc3ncn1c32` has a growth of 80.3%. For `Cc1ccc(C(NC(=O)c2ccccc2)c2ccc3cccnc3c2O)cc1` (stereo not given), the growth was 8.26% (active). In the case of `NC(=N\N=C/Cc1ccccc1)/C(N)=N\N=C\Cc1ccccc1`, the growth is reported as 94.8%. Work on `Cc1sc2nc(NCc3ccccc3)[nH]c(=O)c2c1C` yielded a growth of 84%. `CC[C@H]1CN2CCc3cc(OC)c(OC)cc3C2C[C@@H]1CC1NCCc2cc(OC)c(OC)cc21` (stereo not given in full) was tested, and the growth was -16.5% (active). In the case of `COc1cc(-c2n[nH]nc2-c2ccccn2)cc(OC)c1OC`, the growth is reported as 94.8%. `CC1CN(C2CCCCC2)C(=O)NC1=O` (stereo not given) was tested, and the growth was 106%. Molecule `CN1CCC[C@@H]1CCO[C@](C)(c1ccccc1)c1ccc(Cl)cc1` has a growth of 65.9%. `CCCCCCCCCCCCCCCCNC(=O)Nc1ccc2ccccc2c1` was tested, and the growth was 108%. `c1ccc(COc2ccc(Nc3ncnc4c3cnn4-c3ccccc3)cc2)cc1` was tested, and the growth was 104%. Molecule `COP(=O)(OC)C(c1ccc(O)cc1)(c1ccc(O)cc1)c1ccc(O)cc1` has a growth of 103%. `CCCn1c(N)c(C(=O)CNc2ccc(I)cc2)c(=O)[nH]c1=O` was tested, and the growth was 50.7%. In the case of `COc1cc(C(=O)c2cc3c(cc2C)OCO3)cc(OC)c1OC`, the growth is reported as 36.3%. In the case of `CCOC(CNCc1cc(C)c2[nH]c3ccccc3c2c1C)OCC`, the growth is reported as 88.3%. `Cn1ccnc1C(=O)/C=C/c1ccc(C(=O)Nc2nc3ccccc3[nH]2)cc1` was tested, and the growth was 49.3%. `COc1cccc(/C=C2\Cc3ccccc3C2=O)c1` was tested, and the growth was 104%.
